Source: PubChem
Sampled rows, rich in hits. Any-hit rate of the full collection: about 0.9%.
SRC1 TRFRET art = counter-screen for PPARgamma SRC-1 recruitment agonists: TR-FRET artefact; actives 0.34% (n = 99,000); TR-FRET ratio at 8 µM; TR-FRET detection artefact counter-screen, emission ratio; hits give high values; in the data active = TR-FRET ratio above about 2300
SRC3 TRFRET art = TR-FRET artefact, counter-screen to PPARgamma/SRC-3 agonist assay; PPARgamma/SRC-3 format; hits give high values; TR-FRET ratio at 8 µM; actives 0.39% (n = 99,000); in the data active = TR-FRET ratio above about 2000
PPARg SRC3 recr = PPARgamma-driven SRC-3 recruitment agonism; P37231; biochemical PPARgamma/SRC-3 coactivator recruitment assay; activation, % at 8 µM; actives 0.26% (n = 200,000); AID 731; in the data active = activation above about 23%;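 also: 0% = DMSO and 100% = reference agonist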
Target sequence (P37231 whole entry, looked up): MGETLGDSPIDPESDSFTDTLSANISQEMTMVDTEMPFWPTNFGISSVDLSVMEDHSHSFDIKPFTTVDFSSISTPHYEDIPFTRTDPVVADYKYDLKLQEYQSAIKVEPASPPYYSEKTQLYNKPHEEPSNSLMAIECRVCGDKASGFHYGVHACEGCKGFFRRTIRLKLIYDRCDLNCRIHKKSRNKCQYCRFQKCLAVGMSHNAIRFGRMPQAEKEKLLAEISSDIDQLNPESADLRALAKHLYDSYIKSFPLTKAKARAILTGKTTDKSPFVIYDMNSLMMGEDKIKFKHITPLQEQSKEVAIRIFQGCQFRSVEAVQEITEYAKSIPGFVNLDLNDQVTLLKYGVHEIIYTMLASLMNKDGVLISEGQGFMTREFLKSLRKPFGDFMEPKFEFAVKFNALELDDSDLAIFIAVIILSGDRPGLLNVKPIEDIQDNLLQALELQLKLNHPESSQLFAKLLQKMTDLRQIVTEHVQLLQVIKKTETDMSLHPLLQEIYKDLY
SRC2 TRFRET art = flags TR-FRET format artefacts in PPARgamma SRC-2 recruitment agonist screen | TR-FRET artefact counter-screen; hits give high values | actives 0.4% (n = 200,000) | TR-FRET ratio at 8 µM | AID 1049; in the data active = TR-FRET ratio above about 2000
PPARg SRC-2 ag = PPARgamma-driven SRC-2 recruitment agonism; PPARgamma LBD-SRC-2 recruitment, biochemical; activation, % at 8 µM; actives 0.34% (n = 200,000); AID 1032;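 also: 0% = vehicle and 100% = reference agonist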
PPARg SRC-1 ag = agonists of human PPARgamma SRC-1 coactivator recruitment | P37231 | PPARgamma-SRC-1 coactivator recruitment biochemical assay | activation, % at 8 µM | actives 0.41% (n = 200,000); in the data active = activation above about 19%;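 also: 0% = DMSO and 100% = reference agonist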
PPARg SRC2 conf = human PPARgamma SRC-2 recruitment agonism, confirmation | shares compounds with PPARg SRC3 recr | biochemical SRC-2 recruitment by PPARgamma | activation, % at 8 µM | actives 52% (n = 790);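 also: 0% = vehicle alone and 100% = reference agonist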
PPARg SRC1 ag = human PPARgamma SRC-1 recruitment agonism, confirmation. shares compounds with PPARg SRC3 recr. PPARgamma–SRC-1 coactivator recruitment biochemical assay. activation, % at 8 µM. actives 43% (n = 790). AID 1300; in the data active = activation above about 20%;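 also: 0% = vehicle wells and 100% = reference agonist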
PPARg SRC3 ag = confirmation of agonists of SRC-3 recruitment by human PPARgamma; shares compounds with PPARg SRC3 recr; biochemical PPARgamma-SRC-3 coactivator recruitment, agonist mode; activation, % at 8 µM; actives 29% (n = 790); AID 1301; in the data active = activation above about 24%;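 also: 0% = vehicle wells and 100% = reference agonist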
* = called active by the depositor; · = no result given. Rule as the data show it, unless noted: active = activation above about 22%; inactive = the rest.

SMILES | SRC1 TRFRET art | SRC3 TRFRET art | PPARg SRC3 recr | SRC2 TRFRET art | PPARg SRC-2 ag | PPARg SRC-1 ag | PPARg SRC2 conf | PPARg SRC1 ag | PPARg SRC3 ag
CCN1C(=O)/C(=C/C=C2/SCCN2C)SC1=S | · | · | 1.0 | 1470 | -2.4 | 8.8 | · | · | ·
Cc1cc(=S)c2cccc(C)c2[nH]1 | 2464* | 2209* | 20.2 | 2155* | 22.2* | 16.5 | 1.7 | 2.8 | 2.1
N#Cc1cc2c(nc1SCc1ccccc1)CCCC2 | 2031 | 1643 | 1.1 | 1574 | 2.3 | 7.0 | · | · | ·
C(=N\Nc1nc2ccccc2[nH]1)/c1ccc2c(c1)OCO2 | 2193 | 1932 | 10.4 | 2021* | 4.8 | 21.7* | 12.0 | 17.2 | 8.9
CCC(Oc1ccccc1)C(=O)Nc1ccsc1C(=O)OC (configuration not stated) | 2003 | 1492 | 3.4 | 1534 | -9.3 | -3.6 | · | · | ·
CCn1c(=O)cc(SCC(=O)NCCN2CCN(Cc3ccccc3)CC2)c2ccccc21 | · | · | 70.2* | 3069* | 62.8* | 49.0* | 29.1* | 15.8 | 18.4
Cc1ccc(C2=NC3(CCCCC3)NC2=S)cc1 | 1722 | 1567 | 0.1 | 1697 | -2.1 | -1.7 | · | · | ·
CC1=NOC(=O)/C1=C\c1ccc(-c2ccccc2Br)o1 | 4294* | 3608* | 51.2* | 3893* | 117.6* | 82.2* | 78.9* | 61.1* | 57.8*
O=C(O)c1cc(NS(=O)(=O)c2ccc(N3CCCCC3)c([N+](=O)[O-])c2)cc(C(=O)O)c1 | 1596 | 1584 | 1.2 | 1599 | -5.0 | -0.7 | · | · | ·
CCOC(=O)c1sc(=S)n(-c2ccccc2Cl)c1SC | · | · | 30.7* | 1889 | 30.8* | 29.5* | 40.4* | 35.9* | 28.7*
Cc1ccnc(NC(=O)CSc2cc(=O)n(C)c3ccccc23)c1 | · | · | 95.9* | 3578* | 75.0* | 74.5* | 41.6* | 23.3* | 27.5*
COc1cc(/C=C/C(=O)Nc2nc3ccc(S(=O)(=O)NC(C)C)cc3s2)cc(OC)c1OC | 1944 | 1648 | 1.3 | 1783 | 22.8* | 14.1 | 1.6 | -1.4 | -0.9
N#Cc1ccc(-c2ccc3c(c2)OCO3)nc1SCC(=O)OCc1ccccc1 | · | · | 46.1* | 1976* | 10.2 | 39.6* | 50.6* | 42.6* | 25.2*
CCCCn1c(=O)c(CCC(=O)OCC(=O)NC(=O)NCCC(C)C)nc2ccccc21 | 1871 | 1402 | -0.8 | 1606 | -8.9 | -1.4 | · | · | ·
CCNc1ccc2noc3c2c1C(=O)c1ccccc1-3 | · | · | 10.7 | 1616 | 0.9 | 4.9 | · | · | ·
O=C1CCC(=O)N1c1ccc(-c2nc3ccccc3s2)cc1 | 2057 | 1640 | 14.3 | 1699 | 24.7* | 27.7* | 5.4 | 6.3 | 5.3
Cn1c(=O)cc(SCC(=O)Nc2ccccn2)c2ccccc21 | · | · | 65.1* | 2585* | 59.0* | 44.6* | 33.8* | 23.5* | 26.7*
Cc1cc(C)n(CCc2nc(-c3ccco3)cs2)n1 | · | · | -3.1 | 1596 | 6.3 | -5.5 | · | · | ·
CCn1c(=O)cc(OCC(=O)N2CCCCCC2)c2ccccc21 | · | · | 1.4 | 1453 | 4.2 | 5.0 | · | · | ·
COc1cccc(Nc2nc(-c3sc(NC(=O)c4ccccc4)nc3C)cs2)c1 | · | · | 26.7* | 1767 | 15.4 | 13.3 | 41.5* | 25.7* | 19.3
CCN(CC)C(=O)n1cnc(-c2ccccc2)c1-c1ccccc1 | 2255 | 1562 | 1.8 | 1513 | 4.8 | 12.9 | · | · | ·
Cc1ccc(C(=O)C2=C(O)C(=O)N(CCCn3ccnc3)C2c2ccc(OC(C)C)cc2)o1 (configuration not stated) | · | · | 25.9* | 2124* | 28.2* | 14.0 | 9.9 | 6.0 | 7.3
COc1ccc(-c2nn(CC(=O)Nc3ccc(Cl)c(Cl)c3)c(=O)c3ccccc23)cc1 | · | · | 21.6 | 2357* | -3.2 | 19.2* | 10.9 | 12.8 | 7.9
CN(C)CCN1C(=O)C(O)=C(C(=O)c2cc3ccccc3o2)C1c1cccc(Br)c1 (configuration not stated) | · | · | 58.4* | 2387* | 44.8* | 36.3* | 38.1* | 25.8* | 26.3*
CN(C)/C=C/c1oc2ccc(O)cc2c1[N+](=O)[O-] | 2270 | 1948 | 18.0 | 1792 | 24.0* | 18.6 | 14.3 | 14.3 | 13.5
SMILES | SRC1 TRFRET art | SRC3 TRFRET art | PPARg SRC3 recr | SRC2 TRFRET art | PPARg SRC-2 ag | PPARg SRC-1 ag | PPARg SRC2 conf | PPARg SRC1 ag | PPARg SRC3 ag
O=C(CSc1ncnc2c1oc1ccccc12)NCc1ccco1 | · | · | 106.5* | 3393* | 91.8* | 91.5* | 64.7* | 47.0* | 43.9*
Cc1ccc(S(=O)(=O)C(C#N)=C2N(C)c3ccccc3N2C)cc1 | 1614 | 1572 | -3.5 | 1497 | -6.3 | -5.5 | · | · | ·
C=CCOc1ccc(C2C(C(=O)c3ccco3)=C(O)C(=O)N2c2nnc(C)s2)cc1 (configuration not stated) | 2094 | 1863 | 14.4 | 2019* | 25.0* | 14.3 | 25.8* | 24.0* | 16.2
CCN(CC)S(=O)(=O)c1cccc(-c2n[nH]c(=S)n2C)c1 | 1851 | 1494 | 0.5 | 1748 | 1.3 | 5.6 | · | · | ·
Cc1[nH]c2ccccc2c1/C=C/c1cc[n+](C)cc1 | · | · | 16.7 | 1692 | 10.2 | 24.6* | 17.4 | 13.2 | 11.8
CCCC(C)NC(=O)c1ccc(OCc2ccc(Cl)cc2)c(OC)c1 (configuration not stated) | 2154 | 1723 | 57.0* | 1657 | 23.1* | 62.2* | 30.9* | 55.6* | 48.1*
CCOC(=O)c1sc2nc(C(C)C)c3c(c2c1N)CCC3 | 1548 | 1558 | 1.4 | 1511 | -2.0 | 1.6 | · | · | ·
CC1(NC(=O)C2CCCCC2)CCS(=O)(=O)C1 (configuration not stated) | 2132 | 1688 | 4.5 | 1644 | 5.6 | 8.7 | · | · | ·
N#Cc1c(-c2ccccc2)nc(SCC(=O)Nc2ccccc2)[nH]c1=O | 2166 | 1873 | 5.4 | 1703 | 6.0 | 17.2 | · | · | ·
COc1ccc(OC)c(S(=O)(=O)N2CCN(c3c(C)cccc3C)CC2)c1 | · | · | 7.2 | 1485 | 5.6 | 4.5 | · | · | ·
CC(=O)Nc1ccc(Nc2nc(-c3ccccc3)nc3ccccc23)cc1 | 1753 | 1577 | -1.1 | 1370 | -4.5 | -0.7 | · | · | ·
COc1ccccc1C(=O)OCc1c(F)cccc1Cl | · | · | 10.3 | 1585 | 0.8 | 8.7 | · | · | ·
CCCn1c(SCC(=O)NCc2ccccc2Cl)n[nH]c1=O | 1904 | 1489 | 0.2 | 1522 | 1.3 | -1.7 | · | · | ·
COc1ccccc1C1Nc2cccc3cccc(c23)N1 | · | · | 11.2 | 1640 | 19.4 | 19.3* | 10.3 | 7.4 | 6.3
CC(=O)NC1C(Oc2ccc3c(C)cc(=O)oc3c2)OC(COC(C)=O)C(OC(C)=O)C1OC(C)=O (configuration not stated) | 1613 | 1356 | -2.3 | 1305 | -9.2 | -2.4 | · | · | ·
CCOC(=O)c1c(C)[nH]sc1=S | · | · | 70.3* | 2727* | 58.4* | 40.5* | 33.4* | 20.6* | 24.9*
C=CCSC1=Nc2sccc2C2=NC(=O)CN12 | · | · | 10.9 | 1562 | 23.1* | 12.6 | 9.0 | 8.4 | 7.3
